# In PubChem BioAssay (NCI):
# Several values for one entry are separate records, joined by “and”; a condition that tells them apart may be missing. Identical values can stand only once. This is part of a sample that, as a whole, favours compounds with a hit. Of some 83,000 tested, about 20% had one in any assay.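 Single-concentration screen, 48 h exposure, 96-well plates. Endpoint: percent growth. Below 10 = active.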 Activity calls are given as the source filed them.
# System: HL-60(TB) leukemia
# Assay: NCI-60 one-dose screen, 48 h (100 = growth as untreated, 0 = no growth, -100 = all killed)
# Settings: 10 µM unless noted
row,SMILES,growth
1,Nc1nc2c(s1)CCc1cn(S(=O)(=O)c3ccccc3)cc1-2,70.6% (inactive) and 76.2% (inactive)
2,Nc1ccc2c(O)cc(S(=O)(=O)O)cc2c1,89.8% (inactive) and 67% (inactive)
3,O=C1c2ccccc2C(=O)c2c(NCCNCCO)ccc(NCCNCCO)c21,64.9% (inactive) and 11.4% (inactive) and 2.46% (active)
4,CCCCCCCCC(C)OC(=O)c1nn(C(C)=O)c2ccccc12 (centres undefined),99.5% (inactive)
5,N#CC(C#N)=NO,104% (inactive)
6,COc1ccc2nc(NC(=O)CSc3nnc4n3S(=O)(=O)c3ccccc3N4c3ccccc3)sc2c1,-83.2% (active)
7,COc1ccc(S(=O)(=O)N2CCOCC2)cc1NC(=O)c1[nH]c(C)c2c1CCCCC2=O,99.6% (inactive) and 15% (inactive)
8,C/C(=N/NC(=O)Cn1c2ccccc2c2ccncc21)c1cccs1,83.5% (inactive)
9,O=c1[nH]c2cc(Cl)c(Cl)cc2o1,120% (inactive)
10,Nc1nc2ncc(CCNc3ccc(C(=O)NC(CCC(=O)O)C(=O)O)cc3)nc2c(=O)[nH]1 (centres undefined),144% (inactive)
11,Nc1c(O)c(S(=O)(=O)O)c(O)c2c1C(=O)c1ccccc1C2=O,-8.61% (active)
12,O=C(Nc1cccc(Cn2c(=O)[nH]c3ccc(Oc4ncccn4)cc3c2=O)c1)c1ccc(Cl)cc1,64.2% (inactive)
13,COc1ccc2c(c1)sc1nc(-c3ccc(N(C)C)cc3)cn12,65.4% (inactive)
14,CC(C)C(NC(=O)CN)C(=O)O (centres undefined),94.9% (inactive) and 98.7% (inactive)
